This is one part of a sample in which hits are shown more often than they occur.
MARV entry inh – Marburg virus entry inhibition | Potency, µM (titrated, usually from 37.8 µM), without a hit: top-dose activity change, negative = inhibition, hits mostly inhibitors | AID 540276 | Marburg virus pseudotyped entry inhibition, cell reporter | 300,000 tested, 1.8% active; calls by dose curve; tested in HEK293 cells; also: potency is read from the fitted curve at half-maximal effect; % is scaled to controls: 0 for no effect and ±100 for the full control effect
Lassa entry inh – blocks Lassa virus binding to or entry into cells. Lassa virus pseudotype entry inhibition, cell reporter. Potency, µM (top dose mostly 37.9 µM), for inactives: at the highest dose activity change, negative = inhibition, hits mostly inhibitors. 300,000 tested, 1.2% active. AID 540256; calls by dose curve; tested in HEK293 cells; also: potency is read from the fitted curve at half-maximal effect; % is scaled to controls: 0 for no effect and ±100 for the full control effect; nearly all actives have a fitted effect of over 50% in size
Shiga toxin inh – blocks Shiga toxin action in Vero cells; Vero cells, Shiga toxin protein synthesis inhibition reporter; AID 2315; 290,000 tested, 9.2% active; inhibition, % at 38.7 µM; in the data active = inhibition mostly above about 28%, no sharp cut-off; inactive = mostly below about 43%; also: 0% is about no effect
AMA1 RON2 block – inhibitors of Plasmodium falciparum AMA1-RON2 interaction; AID 720542; 360,000 tested, 0.2% active; Potency, µM (top dose mostly 58.2 µM), inactives show at the highest dose activity change, negative = inhibition, most hits filed as inhibitors; AlphaScreen AMA1-biotinylated RON2 peptide binding; active = well fitted inhibition curve with a large enough effect; inconclusive = small, poorly fitted or top-dose-only effect; inactive = no such curve, though single readings can be large or run the other way;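 also: potency is read from the fitted curve at half-maximal effect; 0% = vehicle wells and -100% = peptide control; nearly all actives have a fitted effect of over 45% in size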
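AMA1 (3D7) with his tag at 25 nM final met compounds first, then biotinylated RON2 peptide at 25 nM; detection used donor plus acceptor beads, 10 µg/mL apiece, read by AlphaScreen after 30 min at room temperature.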
CHX counter – counter-screen for Shiga toxin inhibitors: cycloheximide protein synthesis inhibition; max response, %; cell reporter, cycloheximide protein synthesis inhibition counterscreen; AID 2314; 300,000 tested, 12% active; in the data active = max response mostly above about 13%, no sharp cut-off; inactive = mostly below about 14%; also: read at 38.3 µM for the half of the compounds with a filed dose; 0% is about no effect
The depositor's hits bear a star; ? = inconclusive; . = not tested or not shown; [ ] = remark or other dose.

SMILES | MARV entry inh | Lassa entry inh | Shiga toxin inh | AMA1 RON2 block | CHX counter
Cc1cc(Nc2ccccc2)nc2cc(O)ccc12 | -24.6% | 4.7% | 113.8* | 0.7% | 37.3*
Cc1cc(OCc2cc(C(=O)NC3CCC3)no2)cc(C)c1Cl | . | . | -1.6 | 3.3% | 4.1
C[C@H](CO)N1C[C@H](C)[C@@H](CN(C)S(=O)(=O)c2cccs2)Oc2ccc(NC(=O)Cn3cnnn3)cc2C1=O | . | . | . | 4.8% | .
Cc1cccc(Nc2nc(-c3ccc(O)cc3O)cs2)n1 | ? | -28.8%[46.1 µM] | 109.3* | 54.7% | 38.2*
O=[N+]([O-])c1ccc(CSc2ccc(-c3ccccn3)nn2)cc1 | 13.7%[46.1 µM] | -0.6%[46.1 µM] | 19.7 | -24.2% | -1.0
COc1ccc2nc(N(CCN(C)C)C(=O)c3ccc4ncsc4c3)sc2c1 | . | . | . | -0.1% | .
C/C=C(/C)C(=O)O[C@H]1C(C)=C2C([C@@H]1OC(=O)CCCCCCC)[C@@](C)(OC(C)=O)C[C@@H](OC(=O)CCC)[C@@]1(O)[C@H]2OC(=O)[C@@]1(C)O (stereo not given in full) | 0.708µM* | . | . | . | .
Cc1cc(N)n2ncc(-c3ccc(F)cc3)c2n1 | 0.5%[46.1 µM] | ? | 67.6* | 35.7% | 50.4*
CCCCN(C(=O)CC1CCCCC1)c1c(N)n(CCCC)c(=O)[nH]c1=O | . | . | . | 11.9% | .
Cc1ccc(C)c(N2CCN(CCCNC(=O)C3COc4ccccc4C3)CC2)c1 (stereo not given) | . | -5.1%[46.1 µM] | . | . | .
Cc1ccc2c(CN(C)Cc3cccc(Cl)c3)cc(=O)oc2c1C | ? | ? | 33.3 | 1.0% | 6.4*
CCC(=O)N1c2ccc(S(=O)(=O)NCCc3ccc(OC)c(OC)c3)cc2CC1C (stereo not given) | -24.4%[46.1 µM] | -10.6%[46.1 µM] | -3.8 | 14.4% | -10.8
CCOC(=O)C(=CNc1nc(-c2ccc3ccccc3c2)cs1)C(=O)OCC | ? | ? | 38.0* | 24.4% | 26.8*
O=C(/C=C/c1ccccc1)NC(=S)NNC(=O)c1cnccn1 | ? | 7.94µM* | 20.1 | -33.6% | 0.5
O=C(OCC(=O)N1CCOCC1)c1ccc(F)cc1Cl | ? | 4.0%[46.1 µM] | 51.0* | 5.5% | 35.4*
CCc1nnc(NC(=O)CSc2nc(C)c3c(c2C#N)CCCC3)s1 | ? | ? | 56.2* | 43.0% | 64.3*
Nn1c(SCC(=O)Nc2nc3ccccc3s2)nncc1=O | 0.7% | 18.6% | 40.3 | 21.1% | 23.3*
CCOC(=O)c1sc(NC(=O)c2ccc(OC)cc2)nc1C | 10.3%[46.1 µM] | 9.1%[46.1 µM] | 6.8 | 6.9% | 5.4
CSc1ccc(CN(C)Cc2cc(=O)oc3c(C)c(C)ccc23)cc1 | . | . | -5.5 | 15.0% | -3.8
CCS(=O)(=O)N1Cc2ccccc2CC1C(=O)Nc1ccc(F)c(F)c1F (stereo not given) | . | . | 44.4 | 13.2% | 24.5*
COc1ccccc1CNC(=O)CSc1ccc(-c2sc(-c3ccccc3)nc2C)nn1 | . | -27.8%[46.1 µM] | . | . | .
Cc1onc(-c2ccccc2Cl)c1C(=O)O/N=C(\N)c1cccc([N+](=O)[O-])c1 | . | . | . | -9.6% | .
CCCC(C)NC(=O)/C=C/c1cccc([N+](=O)[O-])c1 (stereo not given) | -1.4% | -27.8% | -0.6 | 12.1% | 11.1*
O=C(Nc1cccc(C(F)(F)F)c1)c1cnn(-c2cccc(F)c2)c1C1CCNCC1 | . | 38.1%[46.1 µM] | . | . | .
O=C(Nc1ccccc1)OCC1CCCN2CCCCC12 (stereo not given) | 18.1% | 13.8% | 10.1 | -2.2% | 28.7
SMILES | MARV entry inh | Lassa entry inh | Shiga toxin inh | AMA1 RON2 block | CHX counter
Cc1ccc2c(c1C)NC(=O)C21N2CCCC2C(C(=O)c2ccc3ccccc3c2)C12C(=O)Nc1ccccc12 (stereo not given) | . | . | 38.6 | -13.0% | 56.4*
O=C1CCCC2=C1[C@H]1O[C@](CCCCN3C(=O)c4ccccc4C3=O)(Cc3ccccc31)O2 | -1.7%[14.2 µM] | . | . | . | .
COc1cc(C2Nc3ccccc3C(=O)N2c2ccccc2)ccc1O (stereo not given) | ? | 17.9% | 122.6* | 7.1% | 46.5*
CSc1ccc(/C=C2\C(=N)N3N=C(CC(=O)N4CCOCC4)SC3=NC2=O)cc1 | . | . | -5.5 | 17.2% | -1.5
O=C(NCc1ccco1)c1cc2cc3ccc(Cl)cc3nc2o1 | ? | 17.8µM* | 4.5 | ? | 8.7
O=C(Cc1ccccc1[N+](=O)[O-])NCCC1=CCCCC1 | ? | ? | 61.1* | -3.2% | 25.7*
Cc1ccc(N/N=C/c2ccncc2)cc1 | . | . | 86.6* | 12.8% | 42.4*
COc1ccc(C(=O)Nc2nc3ccccc3[nH]2)cc1 | ? | ? | -10.0 | 115.2% | -8.1
O=C(O)c1ccc(NC(=O)c2cccc(N3C(=O)C4C5CCC(C5)C4C3=O)c2)cc1 (stereo not given) | -1.0% | -3.1% | -2.7 | 10.5% | -2.9
COc1ccc(N2Cc3ccccc3C2=NC(=O)c2cncc(Br)c2)cc1 | -5.5% | 25.4% | 71.3* | -1.6% | 40.2*
CCN1CCc2c(OCC(=O)N3CCCc4ccccc43)cccc2C1=O | -13.8%[46.1 µM] | -7.3% | -14.8 | -6.3% | 6.2
CCN(C(=O)/C=C/c1ccccc1)C1CCCCC1 | 17.8% | -9.4% | 35.8 | 11.2% | 6.9*
CC(CCC(=O)OC[C@H]1O[C@H](C#Cc2ccccc2)C=C[C@H]1Oc1ccc(C)cc1)=NOC[C@@H](O)[C@H]1O[C@@H]2OC(C)(C)O[C@H]2[C@@H]1O | -2.1%[14.2 µM] | 1.2%[14.3 µM] | . | . | .
CC1=C[C@@H](C)OC2(C1)C(=O)N(Cc1ccc(Br)cc1)c1cccc(Br)c12 (stereo not given in full) | 4.2%[14.2 µM] | ? | . | . | .
COc1ccc(C)cc1N(C(=O)c1snc(C(N)=O)c1N)C(C(=O)NC1CCCCC1)c1ccc(C)o1 (stereo not given) | 11.2µM* | ? | -8.4 | -2.6% | -8.0
O=C(O)c1ccc(C(=O)Nc2cccc3cccnc23)cc1 | . | . | 29.5 | . | 9.6
Cc1ccc(-n2ncc3c(N4CCCCCC4)ncnc32)cc1Cl | . | 15.3%[46.1 µM] | . | . | .
CC(=O)Nc1ccc(/C=N/Nc2nc3ccccc3s2)cc1 | . | . | 72.3* | 39.0% | 54.4*
CC1CCCCC1NC(=O)CSc1nnc(CC(=O)Nc2ccccc2F)n1C (stereo not given) | 10.0%[46.1 µM] | 17.4%[46.1 µM] | 2.8 | 0.7% | -2.2
O=C(Nc1ccc(Nc2ccccc2)cc1)c1ccccc1F | ? | -27.3%[46.1 µM] | 73.8* | -7.3% | 33.2*
NC(=O)C1(N2CCCCC2)CCN(C(=O)Nc2ccc(F)cc2F)CC1 | 22.7%[46.1 µM] | 6.5%[46.1 µM] | . | . | .
C=CCn1c(SCC(=O)Nc2ccc(N3CCOCC3)cc2)nnc1-c1ccncc1 | -0.4%[46.1 µM] | . | 19.9 | -0.2% | -6.0
Cc1cccnc1Nc1nc(-c2ccc(O)cc2)cs1 | ? | -29.4% | 156.6* | -0.2% | 49.7*
CCCCSc1ncnc2c1c(-c1ccccc1)cn2-c1cccc(F)c1 | ? | 23.8%[46.1 µM] | . | . | .
O=C(c1ccc(Br)cc1)c1cc([N+](=O)[O-])ccc1N1CCCCC1 | 0.731µM* | ? | -18.1 | -28.5% | -2.3
COc1ccccc1N(CC(=O)NC1CCCC1)S(=O)(=O)c1ccc(C)cc1 | -10.4% | ? | -1.2 | 6.7% | -6.3
COC(=O)C1CCN(C(=O)/C=C/c2ccc3c(c2)OCO3)CC1 | -3.2% | ? | . | -2.9% | 15.2*
N#C/C(=C\c1coc2ccccc2c1=O)C(N)=S | 11.9%[46.1 µM] | 1.3% | -0.5 | 20.6% | 10.5
CC1=NN(C(=O)c2nn(C)cc2Br)C(O)(C(F)(F)F)C1 (stereo not given) | 12.6% | 4.2% | 59.5* | 33.7% | 35.1*

High-throughput results as filed in PubChem BioAssay.
